Sfp inh = inhibitors of Bacillus subtilis Sfp phosphopantetheinyl transferase; Q9F4F7; Potency, µM, for the others: largest response in the series, negative = inhibition, actives largely listed as inhibitors; actives 3.5% (n = 310,000); AID 1490; Biochemical Sfp PPTase activity, qHTS;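 note: the enzyme is Sfp with the accession as filed and its product quenches rhodamine fluorescence; potency is the fitted concentration of half-maximal effect; 0% = enzyme reaction without inhibitor and -100% = no enzyme wells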
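Fluorescence-quenching assay: 15 nM Sfp-PPTase preincubated 15 min at room temperature with compound, then 5 uM rhodamine-CoA and 12.5 uM BHQ-2-labelled YbbR peptide added. Fluorescence (ex 525/em 598 nm) read at start and after 30 min; difference gives rate.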
KDM4E inh = inhibitors of human JMJD2E histone demethylase; Potency, µM (top dose mostly 57.1 µM), inactives show at the highest dose activity change, negative = inhibition, hits mostly inhibitors; JMJD2E catalytic domain, FDH-coupled NADH fluorescence (FDH is formaldehyde dehydrogenase); actives 1.6% (n = 230,000); B2RXH2; active = well fitted inhibition curve with a large enough effect, not every such curve was filed as active; inconclusive = small, poorly fitted or top-dose-only effect, or another doubt; inactive = no such curve, though single readings can be large or run the other way;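 note: potency is the fitted concentration of half-maximal effect; 0% = wells with enzyme and -100% = buffer wells without enzyme; nearly all actives have a fitted effect of over 50% in size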
Target sequence (B2RXH2 1-337 limits assumed): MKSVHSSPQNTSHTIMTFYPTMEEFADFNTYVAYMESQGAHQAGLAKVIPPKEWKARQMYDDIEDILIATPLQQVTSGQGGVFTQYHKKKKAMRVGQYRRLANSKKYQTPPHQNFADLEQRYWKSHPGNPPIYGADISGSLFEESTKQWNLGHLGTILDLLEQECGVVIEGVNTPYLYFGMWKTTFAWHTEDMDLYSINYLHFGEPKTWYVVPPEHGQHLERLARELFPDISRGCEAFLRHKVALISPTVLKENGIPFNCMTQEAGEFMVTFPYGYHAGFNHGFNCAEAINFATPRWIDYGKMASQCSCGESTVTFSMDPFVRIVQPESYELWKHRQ
ALDH1A1 block = inhibitors of human aldehyde dehydrogenase 1A1 | Potency, µM (doses to about 75.3 µM), inactives show at the top dose activity, negative = inhibition, usual class: inhibitors | actives 7.3% (n = 220,000) | P00352 | Purified ALDH1A1, NADH fluorescence, propionaldehyde substrate; active = well fitted inhibition curve with a large enough effect, not every such curve was filed as active; inconclusive = small, poorly fitted or top-dose-only effect, or another doubt; inactive = no such curve, though single readings can be large or run the other way;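 note: potency is the fitted concentration of half-maximal effect; plate controls were no enzyme wells and a reference inhibitor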
Coupling enz = inhibits coupling enzyme system, counter-screen for aldolase hits | coupling enzyme system counterscreen, AmpLite Red fluorescence | activity change, negative = inhibition, % at 58.2 µM, hits read low | actives 0.67% (n = 290,000); in the data active = activity change below about -30%
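Coupling enzymes only (glyceraldehyde-3-phosphate) + compound, at 57.5 uM final, 10 min RT; add substrate/coupling/AmpLite Red mix, 20 min RT; fluorescence ex 525/em 598 nm. Actives flag coupling-system interference.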
RGS12 GoLoco inh = inhibitors of human Gai1-RGS12 GoLoco interaction (red fluorophore); P63096; Gai1:RGS12 GoLoco peptide FP, rhodamine, 10 min; Potency, µM (highest dose often 61.6 µM), for the others: top-dose activity, negative = inhibition, most hits filed as inhibitors; actives 0.44% (n = 230,000); AID 880; active = well fitted inhibition curve with a large enough effect, not every such curve was filed as active; inactive = no such curve, though single readings can be large or run the other way; note: potency is the fitted concentration of half-maximal effect; nearly all actives have a fitted effect of over 30% in size
NPSR antag = neuropeptide S receptor (human) antagonism, cAMP; Q6W5P4; CHO-NPSR cells, cAMP TR-FRET, antagonist mode; Potency, µM (doses to about 38.3 µM), inactives show at the top dose activity change, negative = inhibition, hits mostly inhibitors; actives 1% (n = 220,000); AID 1461; note: potency is the fitted concentration of half-maximal effect; nearly all actives have a fitted effect of over 50% in size
Target sequence (Q6W5P4 whole entry, looked up): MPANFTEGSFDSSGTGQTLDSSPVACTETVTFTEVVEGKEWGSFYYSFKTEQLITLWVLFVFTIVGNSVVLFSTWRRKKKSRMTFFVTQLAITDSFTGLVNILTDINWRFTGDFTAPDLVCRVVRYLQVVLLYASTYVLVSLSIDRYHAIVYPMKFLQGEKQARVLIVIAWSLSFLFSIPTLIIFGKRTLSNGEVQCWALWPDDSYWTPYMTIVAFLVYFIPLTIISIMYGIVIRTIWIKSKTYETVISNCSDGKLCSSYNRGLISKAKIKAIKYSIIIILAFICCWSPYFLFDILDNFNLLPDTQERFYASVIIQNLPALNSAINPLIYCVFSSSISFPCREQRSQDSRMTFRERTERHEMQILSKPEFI
Active calls of the source: *; ? = inconclusive; . = no result shown; [ ] = another dose, or the depositor's remark. This is a sample that favours compounds with a hit; in the whole collection about 8.5% have one here. Unless noted, calls come from the whole dose curve; as a rule, active = well fitted curve in the direction sought with a large enough effect; inconclusive = small, poorly fitted or top-dose-only effect, or another doubt; inactive = no such curve, though single readings can be large; an effect the other way counts as inactive or inconclusive. Unless noted, % is set by controls: 0 for no effect and ±100 for the full control effect.

SMILES	Sfp inh	KDM4E inh	ALDH1A1 block	Coupling enz	RGS12 GoLoco inh	NPSR antag
Cc1c(NN=C(C#N)C#N)c(=O)n(-c2ccccc2)n1C	-76%	-15%	3.5µM*	-8	-24%	-47%
COC(=O)c1cc(=O)c2c(C)nc(C(Cl)(Cl)Cl)nc2[nH]1	-4%	?	-3%	-2	11%	-6%
Cc1nc(SCC(=O)NC(C)(C#N)C2CC2)c2c(-c3cccs3)csc2n1 (configuration not stated)	-6%	-1%	-12%	5	3%	-16%
Cc1ccc(S(=O)(=O)N(C)C)cc1-n1c(SCC(=O)Nc2ccc(F)c(F)c2F)nc2ccccc2c1=O	-4%	-7%	-1%	-3	4%	-3%
CCOC(=O)C1=C(c2ccccc2)NC(SCC(=O)NC2CCCCC2)=C(C#N)C1c1ccco1 (configuration not stated)	10%	?	18µM*	1	6%	?
Cc1csc(=Nc2cccnc2)n1Cc1ccco1	-10%	0%	-4%	3	4%	-8%
COCC(O)CSc1nc(C)[nH]c1[N+](=O)[O-] (configuration not stated)	-24%	0%	1%	-1	7%	5%[46.1 µM]
Cc1ccc2c(c1)Oc1ccc(NC(=O)CCl)cc1C(=O)N2	11%	-2%	11µM*	3	7%	31%
O=C(NCCc1ccc(Cl)cc1)C1CCN(S(=O)(=O)N2CCCC2)CC1	7%	-3%	3.2µM*	.	6%	-4%[46.1 µM]
O=C(Nc1ccc2c(c1)OCO2)c1cccc(S(=O)(=O)N2CCCC2)c1	-3%	-3%	?	0	5%	-13%[46.1 µM]
CCn1c2ccccc2c2cc(C3C(C#N)=C(N)Oc4n[nH]c(COC)c43)ccc21 (configuration not stated)	-5%	10µM*	1.8µM*	-8	22%	?
COc1cc(/C=N/n2c(C3CCCCC3)n[nH]c2=S)ccc1O	?	.	.	6	.	.
FC(F)(F)c1ccccc1-c1cncnc1NCc1ccccc1	-2%	.	?	4	-9%	.
Fc1ccc(-c2ccnc(=S)[nH]2)cc1	20µM*	-4%	?	0	4%	14%[46.1 µM]
O=C(c1ccc(N2CCCCC2)c([N+](=O)[O-])c1)N1CCN(c2ccccn2)CC1	-12%	4%	?	-2	-2%	-18%
O=C(c1ccccc1)c1c[nH]c(C(=O)C(Cl)(Cl)Cl)c1	-5%	-24%	3.5µM*	3	3%	-8%
Cc1ccc(O)c(NC(=O)c2cc(C)no2)c1	-7%	.	.	3	.	.
COc1ccc(Oc2ccc(/C=C/C(=O)c3ccc(O)cc3)cc2[N+](=O)[O-])cc1	-3%	-16%	?	0	0%	?
COc1ccc(CNC(=O)CCSCc2ccccc2C)cc1	-20%	-15%	4µM*	-1	-18%	-8%
CN(C)C(=O)CN1CCN(Cc2cn(C)nc2-c2ccc3c(c2)OCCO3)CC1	19%	1%	4%	3	9%	-16%
Fc1ccc(Nc2nc(NCc3ccco3)c3ccccc3n2)cc1	13µM*	?	.	0	1%	?
Cc1ccc(S(=O)(=O)NCC(=O)N(CC(=O)NCc2ccco2)Cc2ccco2)cc1	-6%	-12%	8.9µM*	3	0%	-2%
CC(=O)/C(=N\Nc1ccccc1)Sc1nnc(-c2ccccc2)n1-c1ccccc1	-27%	2%	2%	-2	-1%	?
CC(C)N(C(=O)Nc1ccc2nccnc2c1)C(C)C	4%	?	?	-39*	11%	2%[46.1 µM]
Cc1cc(C)n2c(SCC(=O)Nc3ccc(F)cc3F)nnc2n1	1%	?	?	1	6%	17%
SMILES	Sfp inh	KDM4E inh	ALDH1A1 block	Coupling enz	RGS12 GoLoco inh	NPSR antag
CC(C)n1nc(C(=O)Nc2nnc(C3CC3)s2)c2ccccc2c1=O	0%	-7%	-3%	-2	4%	-14%
CCC(C(=O)Nc1sc(C(N)=O)c(C)c1C(=O)OC)c1ccccc1 (configuration not stated)	-4%	-4%	13µM*	0	10%	-53%
Cc1ccc(-n2nc(C)c3c2OC(N)=C(C#N)C3c2ccccc2F)cc1 (configuration not stated)	-3%	-6%	4µM*	-1	8%	-14%[46.1 µM]
O=C(Nc1ccc(N2CCOCC2)nc1N1CCOCC1)c1cccc(C(F)(F)F)c1	-9%	?	1%	-4	4%	2%
O=C(COc1ccc([N+](=O)[O-])cc1)N(Cc1ccccc1)Cc1ccccc1	27%	2%	14µM*	4	2%	-46%
Cc1cnc(NC2=NCCC2)s1	-11%	2%	5%	0	14%	7%
CCOc1ccc(Cl)cc1/C=N/NC(=O)c1ccccc1	-12%	-3%	-1%	0	-1%	-16%
CCOC(=O)c1ccc(/C=C2/C=C(c3ccccc3)N(c3ccc(Cl)c(C(=O)O)c3)C2=O)cc1	?	1%	11µM*	7	123%	13µM*
C/C(CC(=O)NC1CCCCC1)=N\NC(=O)c1ccccn1	89µM*	123%	4%	-3	6%	-16%
O=C(CN1CCCC1)N/N=C/c1c(O)ccc2ccccc12	2%	.	.	-8	.	.
S=c1cnc2ccccc2[nH]1	20µM*	11µM*	3.2µM*	4	-20%	-11%
COc1ccc(/C=C/C(=O)O)cc1S(=O)(=O)NCc1ccco1	-25%	-2%	.	2	-5%	26%
COc1ccccc1Nc1nc(-c2sc(NC(=O)c3ccccc3)nc2C)cs1	1%	2%	13µM*	-2	19%	-7%[46.1 µM]
CCc1c(C)sc(NC(=O)c2noc(C)c2[N+](=O)[O-])c1C#N	50µM*	-9%	18µM*	-5	3%	-15%
O=C(C1CCCN(Cc2ccccc2Cl)C1)N1CCCCC1 (configuration not stated)	-25%	.	.	2	.	.
O=C1CS/C(=C/C(=O)c2ccccc2)N1	-2%	-7%	-7%	-1	20%	3%[46.1 µM]
O=C(O)c1ccc(Nc2nc3c(s2)CCCC3)cc1	?	-6%	-2%	0	9%	-17%
COc1ccc(CN(CC(=O)NCc2ccccc2)C(=O)CCC(=O)Nc2nccs2)cc1	9%	.	.	1	.	.
S=c1[nH]nc(-c2ccc(Cl)cc2)n1Cc1ccccc1	-3%	-3%	11µM*	3	5%	?
CNC(=O)C1(C(F)(F)F)C/C(=C\Cc2ccccc2)CCCO1 (configuration not stated)	1%	.	.	5	.	.
CC12CCC(c3n[nH]c(=S)nc31)C2(C)C (configuration not stated)	?	-2%	20µM*	0	1%	5%
